Reference: the supplement of paper PMC11732987, “Enantioselective OTUD7B fragment discovery through chemoproteomics screening and high-throughput optimisation” (Communications Chemistry, 2025)

How the values were obtained:
Assay in all cases: log2 ratio of Biotin-Ahx-Ub-VS probe labelling (fragment/DMSO); higher = less target engagement (more negative = stronger competition), active = hit call of the paper (q ≤ 0.05, log2 ratio ≤ -1)
Conditions in all cases: compound concentration: 200 uM; treatment time: 3 h
[1] = target: USP16 (UniProt Q9Y5T5)
USP16, sequence (Q9Y5T5 whole entry, looked up, the tested form may be a part): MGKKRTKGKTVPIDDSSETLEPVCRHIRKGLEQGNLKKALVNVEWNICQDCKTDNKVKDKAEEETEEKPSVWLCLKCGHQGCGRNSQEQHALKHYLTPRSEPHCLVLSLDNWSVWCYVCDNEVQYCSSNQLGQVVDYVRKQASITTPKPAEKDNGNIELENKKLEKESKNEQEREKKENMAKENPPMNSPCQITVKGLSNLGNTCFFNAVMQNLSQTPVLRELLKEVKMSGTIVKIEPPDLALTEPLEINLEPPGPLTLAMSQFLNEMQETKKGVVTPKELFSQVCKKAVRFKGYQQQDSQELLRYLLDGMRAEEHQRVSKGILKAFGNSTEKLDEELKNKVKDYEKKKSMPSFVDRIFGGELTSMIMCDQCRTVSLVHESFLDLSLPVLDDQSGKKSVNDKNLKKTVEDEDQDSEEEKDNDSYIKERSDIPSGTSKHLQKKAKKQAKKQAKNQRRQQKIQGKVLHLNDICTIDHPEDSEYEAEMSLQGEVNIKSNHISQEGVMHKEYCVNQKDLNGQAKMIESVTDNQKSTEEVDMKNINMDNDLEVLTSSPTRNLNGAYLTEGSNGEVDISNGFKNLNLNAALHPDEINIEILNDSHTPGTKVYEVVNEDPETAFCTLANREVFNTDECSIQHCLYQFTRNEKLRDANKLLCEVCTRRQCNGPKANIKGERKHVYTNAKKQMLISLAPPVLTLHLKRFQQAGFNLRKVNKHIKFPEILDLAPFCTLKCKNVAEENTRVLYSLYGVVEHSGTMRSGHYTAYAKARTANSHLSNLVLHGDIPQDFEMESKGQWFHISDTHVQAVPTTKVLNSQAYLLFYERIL
Method in brief: (§1)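 Labelling with Biotin-Ahx-Ub-VS (0.5 µM final, 1 h) followed a 3 h triplicate treatment of HEK293T lysate (495 µg per sample, Tris/CHAPS/IGEPAL buffer with protease inhibitors) with fragment at 200 µM or vehicle. Labelled DUBs were NeutrAvidin-enriched, digested with LysC and trypsin, and run by diaPASEF LC-MS/MS. The values, average log2 fragment/vehicle ratios by unpaired t-test, come from global-median-normalised Spectronaut label-free quantities. Proteins with ≥2 unique peptides were used.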

[2] = target: T1, USP19 (UniProt O94966)
T1 sequence (whole entry): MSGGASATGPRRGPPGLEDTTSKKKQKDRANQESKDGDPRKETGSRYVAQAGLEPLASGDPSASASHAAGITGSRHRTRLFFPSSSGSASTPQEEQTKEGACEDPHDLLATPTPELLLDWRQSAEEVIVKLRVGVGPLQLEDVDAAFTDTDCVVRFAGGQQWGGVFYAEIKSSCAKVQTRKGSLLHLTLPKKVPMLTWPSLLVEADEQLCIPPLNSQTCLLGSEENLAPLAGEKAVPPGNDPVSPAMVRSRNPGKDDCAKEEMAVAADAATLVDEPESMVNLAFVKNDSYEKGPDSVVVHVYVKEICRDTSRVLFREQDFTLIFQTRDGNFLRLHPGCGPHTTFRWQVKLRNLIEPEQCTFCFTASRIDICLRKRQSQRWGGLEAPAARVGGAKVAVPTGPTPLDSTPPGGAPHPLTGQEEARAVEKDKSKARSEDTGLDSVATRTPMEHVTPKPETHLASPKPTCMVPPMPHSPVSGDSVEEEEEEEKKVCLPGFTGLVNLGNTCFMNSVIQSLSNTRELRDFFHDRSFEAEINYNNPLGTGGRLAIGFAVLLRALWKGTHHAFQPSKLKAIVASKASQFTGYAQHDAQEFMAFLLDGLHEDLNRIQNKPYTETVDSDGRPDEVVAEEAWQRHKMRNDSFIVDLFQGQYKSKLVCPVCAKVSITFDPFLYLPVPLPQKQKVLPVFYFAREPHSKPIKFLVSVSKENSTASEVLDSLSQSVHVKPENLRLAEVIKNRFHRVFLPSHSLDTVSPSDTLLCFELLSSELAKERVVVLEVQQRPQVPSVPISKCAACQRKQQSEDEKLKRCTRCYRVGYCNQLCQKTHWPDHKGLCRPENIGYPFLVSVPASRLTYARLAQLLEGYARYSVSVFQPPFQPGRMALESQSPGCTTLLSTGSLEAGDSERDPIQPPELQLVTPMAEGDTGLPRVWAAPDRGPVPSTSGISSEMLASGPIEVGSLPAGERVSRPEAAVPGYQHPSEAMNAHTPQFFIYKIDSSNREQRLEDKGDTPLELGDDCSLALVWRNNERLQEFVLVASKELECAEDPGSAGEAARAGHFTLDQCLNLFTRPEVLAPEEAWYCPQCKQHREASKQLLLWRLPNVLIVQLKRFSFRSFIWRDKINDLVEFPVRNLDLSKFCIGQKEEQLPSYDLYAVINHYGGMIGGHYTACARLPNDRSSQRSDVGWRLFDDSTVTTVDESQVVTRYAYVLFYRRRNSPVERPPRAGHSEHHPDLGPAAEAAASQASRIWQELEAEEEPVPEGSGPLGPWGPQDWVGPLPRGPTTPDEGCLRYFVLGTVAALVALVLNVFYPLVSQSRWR
Method in brief: as §1

[3] = target: USP24 (UniProt Q9UPU5)
USP24, sequence (Q9UPU5 whole entry): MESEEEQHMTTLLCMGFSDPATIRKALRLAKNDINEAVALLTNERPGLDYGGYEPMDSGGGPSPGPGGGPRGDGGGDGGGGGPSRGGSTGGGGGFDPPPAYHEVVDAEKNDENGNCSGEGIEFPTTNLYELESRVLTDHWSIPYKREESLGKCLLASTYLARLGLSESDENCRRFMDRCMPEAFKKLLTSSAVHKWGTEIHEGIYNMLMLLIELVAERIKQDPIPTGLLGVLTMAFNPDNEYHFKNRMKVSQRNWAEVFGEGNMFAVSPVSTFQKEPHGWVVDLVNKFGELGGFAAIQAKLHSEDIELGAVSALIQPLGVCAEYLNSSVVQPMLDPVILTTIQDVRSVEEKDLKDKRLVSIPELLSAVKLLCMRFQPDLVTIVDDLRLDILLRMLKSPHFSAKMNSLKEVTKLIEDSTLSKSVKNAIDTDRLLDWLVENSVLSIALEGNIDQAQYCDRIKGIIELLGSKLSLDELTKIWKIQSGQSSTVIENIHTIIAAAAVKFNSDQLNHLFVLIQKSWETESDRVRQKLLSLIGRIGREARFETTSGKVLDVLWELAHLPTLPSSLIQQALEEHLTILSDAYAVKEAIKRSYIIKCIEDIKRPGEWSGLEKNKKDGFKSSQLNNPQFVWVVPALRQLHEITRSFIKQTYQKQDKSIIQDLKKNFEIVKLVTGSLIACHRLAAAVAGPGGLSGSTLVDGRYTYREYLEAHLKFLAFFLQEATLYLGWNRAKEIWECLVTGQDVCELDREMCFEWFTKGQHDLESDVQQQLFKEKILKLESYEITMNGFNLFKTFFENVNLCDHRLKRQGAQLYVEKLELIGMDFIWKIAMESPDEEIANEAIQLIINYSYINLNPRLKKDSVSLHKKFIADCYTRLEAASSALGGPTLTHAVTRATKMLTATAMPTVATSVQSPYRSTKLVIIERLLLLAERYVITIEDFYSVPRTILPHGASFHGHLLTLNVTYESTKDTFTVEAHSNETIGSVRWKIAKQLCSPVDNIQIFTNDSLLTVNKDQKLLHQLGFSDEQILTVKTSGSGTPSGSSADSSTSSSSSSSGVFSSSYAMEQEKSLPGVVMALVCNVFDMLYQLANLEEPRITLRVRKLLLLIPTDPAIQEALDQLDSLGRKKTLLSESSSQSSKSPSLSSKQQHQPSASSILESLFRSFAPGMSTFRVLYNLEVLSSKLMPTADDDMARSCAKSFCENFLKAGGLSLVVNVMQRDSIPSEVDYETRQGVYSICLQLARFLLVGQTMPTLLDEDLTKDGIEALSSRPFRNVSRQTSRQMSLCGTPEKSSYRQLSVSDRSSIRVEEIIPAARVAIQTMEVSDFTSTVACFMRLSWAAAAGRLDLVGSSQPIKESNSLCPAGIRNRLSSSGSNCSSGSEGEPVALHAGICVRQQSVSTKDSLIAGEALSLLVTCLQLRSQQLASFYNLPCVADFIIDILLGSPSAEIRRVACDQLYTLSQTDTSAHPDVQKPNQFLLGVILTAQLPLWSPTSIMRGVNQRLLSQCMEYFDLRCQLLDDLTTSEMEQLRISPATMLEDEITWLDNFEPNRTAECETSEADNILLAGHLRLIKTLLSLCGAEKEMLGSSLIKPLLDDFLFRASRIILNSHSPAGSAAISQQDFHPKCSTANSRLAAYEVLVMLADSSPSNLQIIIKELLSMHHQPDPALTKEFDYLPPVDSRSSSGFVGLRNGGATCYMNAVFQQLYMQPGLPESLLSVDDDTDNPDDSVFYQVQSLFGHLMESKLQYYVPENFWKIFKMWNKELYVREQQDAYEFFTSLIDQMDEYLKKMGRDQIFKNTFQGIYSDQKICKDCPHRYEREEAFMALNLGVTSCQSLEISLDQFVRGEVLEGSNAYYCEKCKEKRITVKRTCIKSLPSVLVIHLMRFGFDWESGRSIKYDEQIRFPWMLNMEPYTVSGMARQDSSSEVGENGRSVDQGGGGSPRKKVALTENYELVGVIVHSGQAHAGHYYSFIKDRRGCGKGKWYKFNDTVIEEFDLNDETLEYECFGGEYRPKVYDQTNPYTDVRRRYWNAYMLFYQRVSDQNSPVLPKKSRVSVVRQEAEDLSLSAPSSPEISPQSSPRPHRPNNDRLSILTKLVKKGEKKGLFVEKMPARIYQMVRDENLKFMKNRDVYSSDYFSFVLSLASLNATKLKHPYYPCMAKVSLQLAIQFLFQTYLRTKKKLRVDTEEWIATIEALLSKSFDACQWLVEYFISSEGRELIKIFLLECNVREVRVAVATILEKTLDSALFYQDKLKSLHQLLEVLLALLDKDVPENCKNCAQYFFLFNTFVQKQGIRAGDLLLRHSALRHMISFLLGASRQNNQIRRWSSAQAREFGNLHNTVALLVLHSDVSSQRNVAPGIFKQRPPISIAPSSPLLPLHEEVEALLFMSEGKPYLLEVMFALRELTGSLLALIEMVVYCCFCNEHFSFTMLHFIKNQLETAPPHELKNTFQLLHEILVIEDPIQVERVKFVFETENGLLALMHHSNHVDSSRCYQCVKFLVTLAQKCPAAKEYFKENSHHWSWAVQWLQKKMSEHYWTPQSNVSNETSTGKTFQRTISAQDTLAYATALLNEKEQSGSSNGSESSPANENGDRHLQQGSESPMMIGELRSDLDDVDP
Method in brief: as §1

[4] = target: T2, USP25 (UniProt Q9UHP3)
T2 sequence (whole entry): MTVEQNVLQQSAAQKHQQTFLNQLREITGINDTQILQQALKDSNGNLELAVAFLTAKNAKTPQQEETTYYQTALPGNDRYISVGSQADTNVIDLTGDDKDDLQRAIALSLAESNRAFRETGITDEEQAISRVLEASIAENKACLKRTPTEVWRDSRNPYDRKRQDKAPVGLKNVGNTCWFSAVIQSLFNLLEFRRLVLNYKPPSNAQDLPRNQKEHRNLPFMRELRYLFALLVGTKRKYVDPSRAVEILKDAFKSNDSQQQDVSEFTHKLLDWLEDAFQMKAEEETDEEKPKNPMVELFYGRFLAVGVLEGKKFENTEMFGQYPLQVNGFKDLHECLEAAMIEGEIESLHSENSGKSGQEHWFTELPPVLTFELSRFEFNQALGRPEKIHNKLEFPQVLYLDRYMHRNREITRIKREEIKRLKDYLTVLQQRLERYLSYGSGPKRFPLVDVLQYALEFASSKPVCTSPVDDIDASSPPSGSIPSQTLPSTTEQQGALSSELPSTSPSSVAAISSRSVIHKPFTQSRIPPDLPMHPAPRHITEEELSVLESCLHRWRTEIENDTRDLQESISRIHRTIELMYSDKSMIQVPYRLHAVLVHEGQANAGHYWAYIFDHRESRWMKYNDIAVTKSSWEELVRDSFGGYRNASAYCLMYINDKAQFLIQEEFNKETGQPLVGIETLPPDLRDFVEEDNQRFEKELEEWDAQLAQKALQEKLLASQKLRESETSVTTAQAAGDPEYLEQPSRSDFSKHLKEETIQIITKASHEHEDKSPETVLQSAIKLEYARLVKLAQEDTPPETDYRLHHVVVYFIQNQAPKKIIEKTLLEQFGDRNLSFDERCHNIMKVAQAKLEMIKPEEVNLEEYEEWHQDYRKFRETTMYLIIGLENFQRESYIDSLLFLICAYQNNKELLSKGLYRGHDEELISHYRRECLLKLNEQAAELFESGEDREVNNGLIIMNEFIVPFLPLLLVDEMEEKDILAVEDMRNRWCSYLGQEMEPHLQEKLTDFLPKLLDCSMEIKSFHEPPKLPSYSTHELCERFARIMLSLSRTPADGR
Method in brief: as §1

[5] = target: T3, USP28 (UniProt Q96RU2)
T3 sequence (whole entry): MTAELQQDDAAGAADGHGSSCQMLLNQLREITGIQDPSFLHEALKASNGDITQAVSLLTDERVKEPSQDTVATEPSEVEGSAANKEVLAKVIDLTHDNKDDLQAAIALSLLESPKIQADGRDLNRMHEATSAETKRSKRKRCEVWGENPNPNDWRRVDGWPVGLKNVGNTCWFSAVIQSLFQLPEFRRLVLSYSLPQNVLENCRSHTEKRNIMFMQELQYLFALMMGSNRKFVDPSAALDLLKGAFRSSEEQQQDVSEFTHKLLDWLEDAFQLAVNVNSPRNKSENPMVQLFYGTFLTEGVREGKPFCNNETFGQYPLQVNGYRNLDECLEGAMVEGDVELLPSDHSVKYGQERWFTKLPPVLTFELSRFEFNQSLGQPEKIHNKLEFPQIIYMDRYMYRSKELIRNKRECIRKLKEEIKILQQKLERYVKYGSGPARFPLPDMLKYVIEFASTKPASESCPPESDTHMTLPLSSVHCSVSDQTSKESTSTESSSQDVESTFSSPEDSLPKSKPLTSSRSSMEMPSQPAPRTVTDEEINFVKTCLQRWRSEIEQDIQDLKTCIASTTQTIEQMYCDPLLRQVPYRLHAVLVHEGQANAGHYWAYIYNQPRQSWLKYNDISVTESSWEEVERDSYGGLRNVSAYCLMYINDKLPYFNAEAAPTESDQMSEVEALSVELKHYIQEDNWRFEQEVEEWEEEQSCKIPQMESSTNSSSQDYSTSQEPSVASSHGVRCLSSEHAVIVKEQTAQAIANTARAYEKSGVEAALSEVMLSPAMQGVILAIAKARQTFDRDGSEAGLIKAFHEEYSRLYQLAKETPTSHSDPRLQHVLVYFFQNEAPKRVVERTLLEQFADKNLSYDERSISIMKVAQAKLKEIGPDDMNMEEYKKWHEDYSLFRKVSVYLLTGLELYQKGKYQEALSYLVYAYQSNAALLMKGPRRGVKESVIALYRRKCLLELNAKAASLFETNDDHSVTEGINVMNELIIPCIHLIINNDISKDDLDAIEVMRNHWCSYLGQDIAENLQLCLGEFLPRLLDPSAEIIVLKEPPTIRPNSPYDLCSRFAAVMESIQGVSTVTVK
Method in brief: as §1

Measured: log2 ratio of Biotin-Ahx-Ub-VS probe labelling

Cc1cc(CC(C)NC(=O)CCl)n[nH]1 (stereo not given)
inactive: [1] 0.186 | [2] -0.257 | [3] -0.17 | [4] -0.198 | [5] -0.332
